In PubChem BioAssay (NCATS):
Records with an inconclusive call do not appear. Unmarked numbers belong to inactive results. Calls of active or inactive are those of the source. Calls come from the whole dose curve; as a rule, active = well fitted cell-killing curve with a large enough effect; inconclusive = small, poorly fitted or top-dose-only effect; inactive = flat fitted curve, though single readings scatter.

Assay: Cell Viability - N2a (AID 540); note: nearly all actives have a fitted effect of over 45% in size;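 for activity change, negative = cytotoxicity: plate controls were DMSO alone for no effect and tamoxifen control for full effect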
Conditions: N2a mouse neuroblastoma cell viability; activity change, negative = cytotoxicity: at 92.2 µM (top of the series)
Source text: NIH Chemical Genomics Center [NCGC]
NIH Molecular Libraries Screening Centers Network [MLSCN]
National Institutes of Environmental Health Sciences [NIEHS]
National Toxicology Program [NTP]
We have developed a 1536-well cell-based assay for quantitative high throughput screening (qHTS) against a number of cell lines to determine in vitro cytotoxicity of small molecules. This particular assay uses the N2a cell line which is derived from mouse neuroblastoma.
NCGC Assay Protocol Summary:
The CellTiter-Glo luminescent cell viability assay (Promega) is a homogeneous method to measure the number of viable cells in culture. The end point readout of this assay is based on quantitation of intracellular ATP, an indicator of metabolic activity, using the luciferase reaction. Luciferase catalyzes the oxidation of beetle Luciferin to oxyluciferin and light in the presence of ATP. The luminescent signal is proportional to amount of ATP present.
Using the CellTiter-Glo luminescent cell viability assay, the amount of cellular ATP was measured in the N2a cell line with complete culture medium following compound treatment for 40 hours. The assay was performed in opaque white Kalypsys 1536-well plates. In the screen, tamoxifen and doxorubicin were used as positive controls. Library compounds were measured for their ability to cause acute toxicity in the cell line, as reflected by a decrease in intracellular ATP levels, in a concentration-dependent manner. […] AC50 values were determined from concentration-response data modeled with the standard Hill equation.
qHTS protocol for CellTiter Glo N2a cellular assay
[Step] [Parameter] [Value] [Description]
1. Reagent; 5 uL; 1500 N2a cells/well
2. Time; 5 hr; 37 °C incubation
4. Controls; 23 nL; Tamoxifen 0.34 uM to 100 uM & Doxorubicin 0.02 nM to 100 uM
5. Time; 40 hr; 37 °C incubation
6. Reagent; 5 uL; CellTiter Glo reagent
7. Time; 20 min; Room Temperature
8. Detection; Luminescence; Viewlux plate reader
Keywords: cell viability, cytotoxicity, N2a cell line, luminescence, NTPHTS, NTPHTS_NCGC, NIEHS, EPA, DSSTox, MLSMR, MLSCN, NIH Roadmap, qHTS, NCGC
Potency is the fitted concentration of half-maximal effect.

Row | SMILES | activity change, negative = cytotoxicity | Potency
1 | NC(=O)Nc1nc2ccccc2[nH]1 | -4.08% | 
2 | Nc1cnn([C@@H]2O[C@H](CO)[C@@H](O)[C@H]2O)c(=O)n1 | 8.82% | 
3 | CC(C)S | -5.34% | 
4 | O=c1[nH]ncc2ccccc12 | -2.98% | 
5 | Clc1nc2ccccc2nc1Cl | -7.43% | 
6 | c1ccc2c(c1)ccc1ccccc12 | -13.8% | 
7 | CC(/C=C/C=C(C)/C=C/C(=O)O)=C\C=C\C=C(C)\C=C\C=C(C)\C=C\C(=O)O | -5.79% | 
8 | Brc1cc(Oc2cc(Br)c(Br)c(Br)c2Br)c(Br)c(Br)c1Br | -25% | 
9 | CC(=O)OC(C(=O)c1ccccc1)c1ccccc1 (stereo not given) | -7.31% | 
10 | CC(=O)OC1CC(C)OC(C)O1 (stereo not given) | 7.5% | 
11 | CC(C)COC(=O)COc1cc(Cl)c(Cl)cc1Cl | 8.53% | 
12 | CCCCCCCC/C=C\CCCCCCCC(=O)N(CCO)CCO | -111% (active) | 
13 | O=C=Nc1ccc(Cl)c(Cl)c1 |  | 31.6 µM (active)
14 | O=C(O)/C=C/c1ccc(/C=C/C(=O)O)cc1 | -20.9% | 
15 | C[Si](C)(C)Cl | -6.55% | 
16 | CCOc1ccc2nc(N)sc2c1 | -2.03% | 
17 | CCN(CC)c1ccc2c(C)cc(=O)oc2c1 | -15.7% | 
18 | CCCCCCCCC1CO1 (stereo not given) | -1.38% | 
19 | C=C1CC[C@H](O)C/C1=C/C=C1\CCC[C@]2(C)[C@@H]([C@H](C)CCCC(C)C)CC[C@@H]12 |  | 31.6 µM (active)
20 | CCCCCCCCOc1ccc(C(=O)O)cc1 | -7.43% | 

Row | SMILES | activity change, negative = cytotoxicity | Potency
21 | Oc1cc(Cl)cc(Cl)c1Cl |  | 31.6 µM (active)
22 | Brc1ccc(-c2ccccc2)cc1 | -19.3% | 
23 | O=C(O)c1ccc([N+](=O)[O-])cc1 | 9.32% | 
24 | O=C(OCC1CO1)C1CCCCC1C(=O)OCC1CO1 (stereo not given) | 2.77% | 
25 | O=C(O)c1cc(N=Nc2ccc([N+](=O)[O-])cc2)ccc1O | -5.65% | 
26 | NC(=O)c1ccc([N+](=O)[O-])cc1 | 4.68% | 
27 | CC(=O)CC(=O)Nc1ccccc1 | -10.9% | 
28 | CC/C=C/C/C=C/C/C=C/CCCCCCCC(=O)OCC | -12.6% | 
29 | O=C1OC(=O)c2ccccc21 | -28.6% | 
30 | CN(C)c1ccc(Cc2ccc(N(C)C)cc2)cc1 | -41% | 
31 | Nc1ccc(-c2ccc(N)c(O)c2)cc1O | -122% (active) | 
32 | C1CCCNCC1 | -7.29% | 
33 | CC(=O)OCc1ccc2c(c1)OCO2 | -15.3% | 
34 | c1cc2c3c(c1)ccc1cccc(c13)C2 | 0.332% | 
35 | C=Cc1cccc(C)c1 | -2.59% | 
36 | COc1ccc(C)cc1N | -14.1% | 
37 | Nc1ccc(N)c(Cl)c1 | 3.89% | 
38 | N=C1C=CC(=C(c2ccc(N)cc2)c2ccc(N)cc2)C=C1 |  | 3.98 µM (active)
39 | O=CC(=O)c1ccccc1 | 5.07% | 
40 | Oc1cc2c(cc1O)[C@H]1c3ccc(O)c(O)c3OC[C@@]1(O)C2 | -91.8% (active) | 
